Laboratory results as given in PubChem BioAssay (NCI).
This is part of a sample that, as a whole, favours compounds with a hit. Of some 83,000 tested, about 20% had one in any assay.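 Each cell line was grown in a 96-well plate and treated with one concentration of compound for 48 hours. Values below 10 were considered active.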 Active and inactive are the calls of the source.

Key:
Experiment in all cases: NCI-60 one-dose screen, 48 h (100 = growth as untreated, 0 = no growth, -100 = all killed)
Conditions in all cases: 10 µM
NCI-H23 lung = tested on: NCI-H23 lung
NCI-H226 lung = tested on: NCI-H226 lung
NCI-H322M lung = tested on: NCI-H322M lung
HOP-62 NSCLC = tested on: HOP-62 NSCLC
NCI-H460 lung = tested on: NCI-H460 lung
A549/ATCC NSCLC = tested on: A549/ATCC NSCLC
786-0 renal = tested on: 786-0 renal
COLO 205 colon = tested on: COLO 205 colon
DU-145 prostate = tested on: DU-145 prostate

Measured: growth

Cc1ccc(S(=O)(=O)Oc2ccc3c4c(c(=O)oc3c2)CCCCC4)cc1
inactive: NCI-H23 lung 62.9% | NCI-H226 lung 55.9% | NCI-H322M lung 95.1% | HOP-62 NSCLC 81% | NCI-H460 lung 37.2% | A549/ATCC NSCLC 40.9% | 786-0 renal 66.6% | COLO 205 colon 28.5% | DU-145 prostate 87.8%

ClCCOCCn1cnc2c(Cl)nc(Cl)nc21
active: DU-145 prostate -5.51%
inactive: NCI-H23 lung 55.1% | NCI-H226 lung 74.8% | NCI-H322M lung 89.9% | HOP-62 NSCLC 88.6% | NCI-H460 lung 28.5% | A549/ATCC NSCLC 60.7% | 786-0 renal 87.6% | COLO 205 colon 88.1%

CCC(=O)N1C/C(=C/c2ccc(OC)cc2)C(=O)/C(=C/c2ccc(OC)cc2)C1
inactive: NCI-H23 lung 63.9% | NCI-H226 lung 29.5% | NCI-H322M lung 111% | HOP-62 NSCLC 20.5% | NCI-H460 lung 61.4% | A549/ATCC NSCLC 32% | COLO 205 colon 27.2% | DU-145 prostate 18.7%
active: 786-0 renal 4.83%

CCOCC(=O)C(C#N)c1ccc(Cl)c(Cl)c1 (stereo unspecified)
inactive: NCI-H23 lung 106% | NCI-H226 lung 88.8% | NCI-H322M lung 102% | HOP-62 NSCLC 90.9% | NCI-H460 lung 107% | A549/ATCC NSCLC 101% | 786-0 renal 101% | COLO 205 colon 115% | DU-145 prostate 113%

CCOC(=O)N1C/C(=C/c2ccc(Cl)cc2)C(=O)/C(=C/c2ccc(Cl)cc2)C1
inactive: NCI-H23 lung 72.1% | NCI-H226 lung 39.3% | NCI-H322M lung 79.2% | HOP-62 NSCLC 64.7% | NCI-H460 lung 77.8% | A549/ATCC NSCLC 61.1% | 786-0 renal 65.6% | COLO 205 colon 45.3% | DU-145 prostate 46.3%

O=C(c1ccc(Cl)cc1Cl)N1CCOCC1
inactive: NCI-H23 lung 97.3% | NCI-H226 lung 96.8% | NCI-H322M lung 101% | HOP-62 NSCLC 97% | NCI-H460 lung 104% | A549/ATCC NSCLC 98.4% | 786-0 renal 97.4% | COLO 205 colon 111% | DU-145 prostate 109%

c1ccc(C(NC2CC3CCC2C3)c2ccccc2)cc1 (stereo unspecified)
inactive: NCI-H23 lung 105% | NCI-H226 lung 85.8% | NCI-H322M lung 101% | HOP-62 NSCLC 97.2% | NCI-H460 lung 105% | A549/ATCC NSCLC 95.7% | 786-0 renal 97% | COLO 205 colon 103% | DU-145 prostate 108%

Fc1ccc(-c2nnc(-c3c(-c4ccc(F)cc4)nc4ccccn34)o2)cc1
inactive: NCI-H23 lung 69% | NCI-H226 lung 84.2% | NCI-H322M lung 105% | HOP-62 NSCLC 78.5% | NCI-H460 lung 70% | A549/ATCC NSCLC 72.4% | 786-0 renal 88.2% | COLO 205 colon 79.5% | DU-145 prostate 92.1%

CC(=O)N1C/C(=C/c2ccc(Cl)cc2)C(=O)/C(=C/c2ccc(Cl)cc2)C1
active: NCI-H23 lung -28% | NCI-H226 lung -39.5% | NCI-H322M lung -9.19% | HOP-62 NSCLC -29.7% | NCI-H460 lung -14.1% | A549/ATCC NSCLC -24.6% | 786-0 renal -59.3% | COLO 205 colon -48.8% | DU-145 prostate -30.5%

O=C1/C(=C\c2ccc(F)cc2)CN(C(=O)c2ccccc2)C/C1=C\c1ccc(F)cc1
inactive: NCI-H23 lung 61.8% | NCI-H226 lung 36.6% | NCI-H322M lung 73.6% | HOP-62 NSCLC 53.3% | NCI-H460 lung 58% | A549/ATCC NSCLC 49.2% | 786-0 renal 33.6% | COLO 205 colon 50.9% | DU-145 prostate 31.7%

COc1ccc2c(c1OC)O/C(=C\c1ncc([N+](=O)[O-])n1C)C2=O
active: NCI-H23 lung -17.1% | NCI-H460 lung -20.8% | COLO 205 colon -55.6% | DU-145 prostate -24.7%
inactive: NCI-H226 lung 66.6% | NCI-H322M lung 84.1% | HOP-62 NSCLC 56% | A549/ATCC NSCLC 19.3% | 786-0 renal 17.9%

O=C1/C(=C\c2ccc(F)cc2)CN(C(=O)c2ccccc2F)C/C1=C\c1ccc(F)cc1
inactive: NCI-H23 lung 16.4% | NCI-H322M lung 77.6% | NCI-H460 lung 17.8% | A549/ATCC NSCLC 12.9%
active: NCI-H226 lung -32.9% | HOP-62 NSCLC -15.5% | 786-0 renal -51% | COLO 205 colon -42.9% | DU-145 prostate -10.4%

CC(=O)n1c(-c2ccc(Cl)c(Cl)c2)cn(-c2ccc(Cl)cc2)c1=O
inactive: NCI-H23 lung 27.5% | NCI-H226 lung 76.2% | NCI-H322M lung 69%
active: HOP-62 NSCLC -29.1% | NCI-H460 lung 3.52% | A549/ATCC NSCLC -10.1% | 786-0 renal 2.32% | COLO 205 colon -19.2% | DU-145 prostate 0.358%

O=C(Nc1cccc(-n2cc(-c3ccncc3)c(-c3ccc(O)c(Cl)c3)n2)c1)c1cccc(C(F)(F)F)c1
inactive: NCI-H23 lung 41.9% | NCI-H226 lung 68% | NCI-H322M lung 47% | HOP-62 NSCLC 47.2% | NCI-H460 lung 17.2% | A549/ATCC NSCLC 16.1% | 786-0 renal 21.4% | COLO 205 colon 98.8% | DU-145 prostate 51.1%

Cc1cccc2c1O/C(=C\c1ccc([N+](=O)[O-])o1)C2=O
inactive: NCI-H322M lung 37.9%
active: NCI-H23 lung -39.8% | NCI-H226 lung -57.8% | HOP-62 NSCLC -25.6% | NCI-H460 lung -58.5% | A549/ATCC NSCLC -12.2% | 786-0 renal -39.5% | COLO 205 colon -84.3% | DU-145 prostate -62.7%

CCN(CC)CCSCCN(CC)CC
inactive: NCI-H23 lung 102% | NCI-H226 lung 101% | NCI-H322M lung 109% | HOP-62 NSCLC 108% | NCI-H460 lung 102% | A549/ATCC NSCLC 103% | 786-0 renal 102% | COLO 205 colon 106% | DU-145 prostate 109%

Nc1ccc2cc(S(=O)(=O)O)cc(O)c2c1N=Nc1ccc(F)cc1
inactive: NCI-H23 lung 94.6% | NCI-H226 lung 107% | NCI-H322M lung 104% | HOP-62 NSCLC 109% | NCI-H460 lung 115% | A549/ATCC NSCLC 109% | 786-0 renal 100% | COLO 205 colon 111% | DU-145 prostate 118%

COc1cc(Cl)cc(-c2nn(-c3cccc(NC(=O)c4ccc(N5CCOCC5)c(C(F)(F)F)c4)c3)cc2-c2ccncc2)c1
inactive: NCI-H23 lung 79% | NCI-H226 lung 64.2% | NCI-H322M lung 89.6% | HOP-62 NSCLC 52.2% | NCI-H460 lung 29.3% | A549/ATCC NSCLC 45.5% | 786-0 renal 43.1% | COLO 205 colon 52.7% | DU-145 prostate 93.3%

NC1=NC(=O)C(c2ccccc2)(c2ccccc2)S1
inactive: NCI-H23 lung 106% | NCI-H226 lung 103% | NCI-H322M lung 111% | HOP-62 NSCLC 98.1% | NCI-H460 lung 113% | A549/ATCC NSCLC 104% | 786-0 renal 102% | COLO 205 colon 117% | DU-145 prostate 114%
